The campaign covered roughly 13,000 compounds. About 3,200 (25%) showed an effect of 50% or more. The list shows a part of the results.
Test system: P. falciparum stage V gametocytes
Parameters: BacTiter-Glo ATP luminescence viability of purified stage V gametocytes in 384-well plates, per cent inhibition versus DMSO
Conditions: 48 h, 5 µM; inhibitor

SMILES	% Inhibition
c1ccc2nc(NCCCCCCCCNc3ccc4ccccc4n3)ccc2c1 [TCMDC-137745]	26.97%
COC1CCC(C(=O)Nc2ccc(-c3cccc(-c4nc5ccc(C(F)(F)F)cc5[nH]4)c3)cc2)CC1 (stereo not drawn) [TCMDC-136858]	-5.175%
CCCC(C)NC[C@@H](O)[C@H](Cc1ccccc1)NC(=O)c1cc(NCC)cc(N2CCCCS2(=O)=O)c1 (stereo partly drawn) [TCMDC-135226]	61.06%
CCOCCCn1c(=N)c(C(=O)NCc2ccc(OC)cc2)cc2c(=O)n3cccc(C)c3nc21 [TCMDC-125406]	75.07%
CN(CCN)Cc1ccc(-c2ccc(-c3nc4ccc(F)cc4[nH]3)s2)cc1 [TCMDC-132819]	40.81%
Cc1cccc2nc(-c3ccc(-c4ccc(CN5CCC(C(N)=O)CC5)cc4)cc3)[nH]c12.O=C(O)C(F)(F)F [TCMDC-132688]	10.12%
CC(C)Nc1cc(C(=O)N[C@@H](Cc2ccccc2)[C@H](O)CNC(C)(C)c2cccc(C(F)(F)F)c2)cc(N2CCCCS2(=O)=O)c1 [TCMDC-135204]	0.5792%
CCCCCCn1c2c(c(=N)c3c1CCC3)CCCC2 [TCMDC-124215]	19.97%
CCOc1ccc(-c2nonc2NC(=O)c2ccccc2OC)cc1OCC [TCMDC-125198]	87.63%
CCCCCc1cnc2nc(N)nc(N)c2c1C [TCMDC-137717]	7.113%
O=C(Nc1cccc(-c2cccc(CN3CCCC3)c2)c1)c1cccc(Cl)c1 [TCMDC-132659]	85.38%
CC(=O)N(C)C1CCN(Cc2ccc(-c3ccc(-c4nc5ccc(F)cc5[nH]4)s3)cc2)C1 (stereo not drawn) [TCMDC-133895]	-2.042%
COc1nc(-n2ccc(=N)cc2)nc2ccccc12 [TCMDC-131303]	8.489%
CCn1c(SC)nnc1C1CCCN(CC(=O)Nc2nc3ccc(OC)cc3s2)C1 (stereo not drawn) [TCMDC-123539]	2.495%
Cc1cccc(C)c1N1CCN(C2CCC(NC(=O)c3cc4ccccc4[nH]3)CC2)CC1 (stereo not drawn) [TCMDC-132890]	-33.12%
CC(C)[C@H](NC(=O)c1ccc(O)c(-c2ccc(Cl)c(Cl)c2)c1)C(=O)NC1CCCCCC1 [TCMDC-140844]	10.04%
CN(C)C(=O)c1ccc(CN(Cc2ccc3c(c2)OCCO3)Cc2ccc3c(c2)OCO3)cc1 [TCMDC-136612]	-1.47%
CC(C)CCNc1nc(NCCCc2ccccc2)c2cc(O)ccc2n1 [TCMDC-138381]	95.75%
CC(O)C1CCCCN1C(=O)c1ccc(-c2ccc(-c3nc4cc(F)ccc4[nH]3)cc2)cc1 (stereo not drawn) [TCMDC-132338]	65.53%
COc1ccc(CCON2C(N)=NC(N)=NC2(C)C)cc1OC [TCMDC-131738]	-1.929%
C#CCCC(=O)Nc1cccc(-c2cccc(-c3nc4ccc(C(F)(F)F)cc4[nH]3)c2)c1 [TCMDC-136856]	5.566%

SMILES	% Inhibition
CCN(CC)CCCOC(=O)c1ccc2c(c1)-c1ccc(C(=O)OCCCN(CC)CC)c3cccc-2c13 [TCMDC-125491]	109%
O=C(/C=C/c1ccc(Cl)c(Cl)c1)NCCCCCN1CCC(NC(=O)Nc2cc(Cl)ccc2Cl)CC1 [TCMDC-135726]	-46.31%
O=C(Nc1ccc(N2CCCN(Cc3cccc(F)c3)CC2)cc1)c1ccccc1 [TCMDC-135014]	-40.3%
O=C1OC(c2cc3ccccc3n2S(=O)(=O)c2ccccc2)(c2cc3ccccc3n2S(=O)(=O)c2ccccc2)c2ccccc21 [TCMDC-131245]	29.52%
FC(F)(F)c1ccc(NC(=S)N2CCC(CN3CCC(c4c[nH]c5ccccc45)CC3)CC2)cc1 [TCMDC-140191]	5.954%
CC(C)c1sc(N2CCN(C)CC2)nc1C(=O)Nc1cccc2c1CCCC2 [TCMDC-134303]	-19.32%
CCCNC(=O)c1cncc(-c2cccc(CNC3Cc4ccccc4C3)c2)c1 [TCMDC-134220]	-28.4%
CN1CCCc2ccc(NC(=O)c3ccc(-c4cc(C(F)(F)F)nn4C)s3)cc2C1 [TCMDC-133945]	-15.63%
O=C(Nc1ccc(-c2nc3ccccc3[nH]2)cc1)c1ccc([N+](=O)[O-])s1 [TCMDC-123726]	9.602%
O=C(/C=C/c1ccc(Cl)c(Cl)c1)NC1CCC(CN2CCC(c3nc4ncccc4[nH]3)CC2)CC1 (stereo not drawn) [TCMDC-140264]	5.039%
CN1CCCC1CCNCc1ccc(-c2ccc(CNCCc3ccccc3)cn2)cc1 (stereo not drawn) [TCMDC-141617]	85.17%
CC1(C)N=C(N)N=C(N)N1OCCOc1ccc(Cc2ccccc2)cc1 [TCMDC-131618]	0.9057%
Cc1cccc(C(=O)Nc2ccnc(N3CCC(N(C)Cc4ccc(C#N)cc4)CC3)c2)c1 [TCMDC-134977]	5.364%
Cc1ccc(OC2CCN(CCCCC3(C)C(=O)Nc4ccccc43)CC2)cc1 (stereo not drawn) [TCMDC-140795]	-17.97%
Cc1cc(C(=O)Nc2ccc3c(ccn3C3CCCN(Cc4ccc(C(F)(F)F)cc4F)CC3)c2)no1 (stereo not drawn) [TCMDC-135088]	41.42%
O=C(Cn1c(CCc2cccc(F)c2F)nc(=O)c2ccccc21)N(Cc1ccc(-c2ccc(C(F)(F)F)cc2)cc1)C1CCN(C2=NCCS2)CC1 [TCMDC-136537]	107.4%
OCC1CCN(Cc2ccc(-c3ccc(-c4nc5ccc(F)cc5[nH]4)s3)cc2)CC1 [TCMDC-133127]	-4.488%
O=C(Nc1ccc2c(c1)CCC2)c1nc(N2CCN(c3ccncc3)CC2)ccc1Cl [TCMDC-135105]	30.18%
COc1cccc(Nc2c(C(N)=O)cnc3ccc(-c4ccc([S+](C)[O-])cc4)cc23)c1 (stereo not drawn) [TCMDC-135184]	93.94%
CCC[C@@H]([C@@H](CC1CCCCC1)C(=O)N[C@H](C(=O)Nc1ccccn1)[C@H](C)CC)N(O)C=O [TCMDC-138122]	-1.104%
COc1ccc(-c2cnc3ccc(NCCCO)nn23)cc1OC [TCMDC-136683]	53.42%

Source: paper PMC4552634, “A New Set of Chemical Starting Points with Plasmodium falciparum Transmission-Blocking Potential for Antimalarial Drug Discovery” (PLoS ONE, 2015)
